PubChem BioAssay AID759 (NMMLSC, 2007)
In all, about 190,000 compounds went through this assay and about 270 (0.14%) were called active. Another 2% or so got no clear call; they are omitted.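 Rule for the calls: active = GTP binding activity at least 20% away from the 100% baseline, either lowered as inhibitor or raised as activator; inconclusive = flagged as likely green fluorescent, judged across all proteins in the well; inactive = the rest.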 The entries come from a sample that favours actives as a whole.

What follows are compounds tested against GTPase HRas (Homo sapiens) (UniProt P01112) (assay: HRas wt fluorescent GTP binding changes, either direction – biochemical, wildtype, bead-based flow cytometry, multiplex, primary screen (AID 759;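 note: 0% = unlabeled GTP competition control and 100% = no-compound control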)). Conditions: GST-Ras wt beads, Bodipy-FL-GTP binding, at 10 µM, actives lie on both sides.
Sequence of GTPase HRas (Homo sapiens) (P01112 whole entry, looked up): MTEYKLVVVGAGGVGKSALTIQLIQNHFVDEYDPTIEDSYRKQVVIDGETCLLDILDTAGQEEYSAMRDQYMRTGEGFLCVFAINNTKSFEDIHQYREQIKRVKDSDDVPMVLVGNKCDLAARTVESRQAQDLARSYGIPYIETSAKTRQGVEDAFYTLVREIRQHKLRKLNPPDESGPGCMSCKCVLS

GTP binding activity, inactive:
COc1ccc(C(=O)NC(=S)Nc2ccc(Cl)cn2)cc1OC 99%
Cc1cccc(NC(=O)CSc2nc3[nH]ncc3c(=O)[nH]2)c1 97%
NC(=O)c1ccccc1NC(=O)c1ccccc1F 101%
CC1Cc2ccccc2N1C1=CC(=O)CC(C)(C)C1 (stereo not drawn) 99%
CCC(=O)OCCNc1nc(-c2ccccc2)nc2ccccc12 98%
CSc1ccc(/C=N\NC(=O)CC(=O)NC(C)C)cc1 94%
CN(Cc1cc2cc(F)ccc2[nH]1)Cc1nc(-c2cnccn2)no1 98%
COc1c(C)cc(C(=O)C2CCCN(S(=O)(=O)c3c(C)noc3C)C2)cc1C (stereo not drawn) 96%
CN(C)c1ccc(NC(=O)CSc2n[nH]c(-c3ccco3)n2)cc1 94%
Cc1ccc(S(=O)(=O)N2CCN(C(=O)c3cccs3)CC2)cc1 93%
COc1ccc(NC(=O)COC(=O)c2ccncc2)c(OC)c1 97%
COC(=O)c1nc(NC(=O)c2ccc(F)cc2)n[nH]1 98%
CSc1ncccc1C(=O)NC1CCCCCC1 98%
CC(=O)c1ccc(N=C2SCCCN2C(=O)C2CCCCC2)cc1 97%
CC(=O)N(CN1C(=O)C2C3C=CC(C3)C2C1=O)c1cccc(Cl)c1 (stereo not drawn) 93%
C=CCOCCN(C)C1=NS(=O)(=O)c2ccccc21 100%
CCOC(=O)c1cc2c(=O)[nH]c(C(Cl)(Cl)Cl)nc2o1 100%
CN(C(=O)CSc1nncc2ccccc12)C1CCCCC1 96%
Cc1cccc(C)c1N1CCN(S(=O)(=O)N2CCCCC2)CC1 96%
NS(=O)(=O)c1ccc(NC(=S)NNC(=O)c2cccs2)cc1 97%
C=C(C)CNC(=S)N/N=C/c1ccccc1OCC(=O)O 95%
Cc1ccc(S(=O)(=O)N(C)c2ccc(OCC(=O)NC3=NCCS3)cc2)cc1 99%
COc1cc(/C=C2/C(=O)ON=C2C)ccc1OCc1cccc(F)c1 91%
O=C(Nc1ccc(Br)cn1)c1ccc([N+](=O)[O-])o1 98%
COC(=O)C1=C(C)NC(=O)/C1=C/c1ccc(CNS(=O)(=O)c2ccc(C)cc2)o1 97%
CC(=O)C1(C)N(O)C(C)(C)C(c2cccs2)=[N+]1[O-] (stereo not drawn) 98%
Cc1cccc(-n2c(Cc3cc(=O)[nH]c(=O)[nH]3)nnc2SCC(=O)Nc2cccc(C(F)(F)F)c2)c1 102%
Cc1cc(C)nc(NNC2=CC(=O)CC(C)(C)C2)n1 99%
Cc1cccn2c(CN(C)C3CCCc4ccccc43)c(C(=O)N3CCOCC3)nc12 (stereo not drawn) 98%
CCOCC(=O)Nc1ncc(S(=O)(=O)c2ccc([N+](=O)[O-])cc2)s1 91%
CCOc1cc(NC(=S)NCc2ccco2)c(OCC)cc1NC(=O)c1ccco1 98%
CCCCNC(=O)Nc1c(C)cc(SC#N)cc1C 95%
CCn1c(SCc2cc(=O)n3ccsc3n2)nc2ccccc21 102%
CCOC(=O)c1c(-c2cccc(N)c2)cn2ccccc12 99%
Cc1ccc(CC(=O)Nc2cccc(C#N)c2)cc1 98%
O=C(CC1C(=O)NCCN1CC(c1ccccc1)c1ccccc1)NCCc1cn[nH]c1 (stereo not drawn) 99%
Cc1cccc(C(=O)Nc2ccc3c(c2)C(=O)N(CC(C)C)C3=O)c1 96%
COc1cc(C(=O)N2C(=O)c3cccc(N)c3C2=O)cc(OC)c1OC 95%
COc1ccc(Cc2nnc(NC(=O)c3cc(OC)c(OC)c(OC)c3)s2)cc1OC 94%
Cn1c(-c2ccc(F)cc2)cnc1SCC(=O)NNC(=O)Cc1ccccc1 99%
CCc1ccc(Nc2nnc(SCC(=O)c3ccc4c(c3)NC(=O)CO4)s2)cc1 99%
CNC(=S)NNC(=O)c1cccn(Cc2ccccc2)c1=O 97%
CCOC(=O)c1ccc(N/C(=N/S(=O)(=O)c2ccccc2)c2ccccc2)cc1 97%
CCOC(=O)c1cnc2c(c(C)nn2CC)c1Cl 96%
C=CCNc1nc(Nc2ccc(Cl)cc2)nc(OC)n1 104%
C=CCNC(=O)CC12CC3CC(C1)CC(CC(=O)NCC=C)(C3)C2 99%
CCNC(=O)CC1C(=O)N(c2ccc(OC)cc2)C(=S)N1CCc1ccncc1 (stereo not drawn) 98%
Cc1cccc(NC(=S)Nc2ccc(Cl)c(Cl)c2)c1 95%
Cc1ccc(NC(=S)NC(=O)c2ccc(-c3ccccc3)cc2)c(C)c1 100%
CN(/C(=N/S(=O)(=O)c1cccs1)c1ccccc1)c1ccc(O)cc1 88%
CC/C(Cc1ccccc1)=N/NC(=O)CCn1nnc2ccccc21 101%
CCCN(CC(=O)Nc1ccc(C(N)=O)cc1)CC(=O)Nc1ccccc1C 96%
Cc1cc(/C=N/NC(N)=O)c(C)n1C1CCCCC1 100%
COc1ccc(S(=O)(=O)N2CCOCC2)cc1NC(=O)CSc1ncnc2ccccc12 93%
CCOC(=O)c1ccc(Nc2cc(C)nc3nc(C)nn23)cc1 98%
O=C(Nc1ccc(N2CCN(C(=O)C3CC3)CC2)cc1)c1cccs1 95%
O=C(NCc1ccncc1)C(=O)NCc1ccco1 97%

GTP binding activity, active:
O=C(OCC1O[C@@H](OC(=O)c2cc(O)c(O)c(O)c2)[C@@H](OC(=O)c2cc(O)c(O)c(O)c2)[C@@H](OC(=O)c2cc(O)c(O)c(O)c2)[C@@H]1OC(=O)c1cc(O)c(O)c(O)c1)c1cc(O)c(O)c(O)c1 (stereo partly drawn) 79%
CCOC(=O)c1nc(Nc2ccc(C(=O)OC)cc2)c2ccccc2n1 77%
C=CCN(CC=C)S(=O)(=O)c1ccc(C(=O)Nc2nc3c(s2)CCc2ccccc2-3)cc1 32%
Cc1ccc(Nc2c(F)c(F)c(F)c(F)c2C(=O)O)c(C)c1 124% [activator]
Cc1ccc(CSc2nc3[nH]ncc3c(=O)[nH]2)cc1 78%
COc1ccc(/C=N/Nc2ncnc3sc4c(c23)CCCC4)cc1O 71%
